The record followed here is the supplement of paper PMC9399229.

Values joined by “and” are separate entries in the source; they are usually repeats but may differ in a detail not shown here. Identical values can stand only once. Counter-ions that a name gives are not always drawn. ± gives the standard deviation of the averaged measurements. Over roughly 1,900 compounds, “relative cell viability (CellTiter-Glo), compound alone” has its median near 1; the lowest 2% begin near 0.16. Shown is part of a subset that was picked to be rich in the lowest values.

The assay relates to Hep3B. The assay is described as follows: relative cell viability (CellTiter-Glo), compound alone (fraction); higher = more viable cells (less growth inhibition). Conditions: cabozantinib 0 µM; 4 days.
Regarding `Cc1ccc(C(=O)c2cc(O)c(O)c([N+](=O)[O-])c2)cc1` [Tolcapone], the relative cell viability turned out to be 1.05 ± 0.076.
Consider `C=CC(=O)Nc1ccc2ncnc(Nc3cccc(Br)c3)c2c1`, for which the relative cell viability is 1.48 ± 0.24.
Under `NC(=S)N/N=C/c1ncccc1N` [Triapine] stands 1.17 ± 0.017.
With `COc1cc(Nc2ncc(F)c(Nc3ccc4c(n3)N(COP(=O)(O)O)C(=O)C(C)(C)O4)n2)cc(OC)c1OC` [Fostamatinib (R788)] the figure was 0.843 ± 0.025; with `C/C(=C\c1ccc(C(=O)O)cc1)c1ccc2c(c1)C(C)(C)CCC2(C)C` [TTNPB (Arotinoid Acid)], 1.11 ± 0.1; with `CO[C@H]1C[C@@H]2CC[C@@H](C)[C@@](O)(O2)C(=O)C(=O)N2CCCC[C@H]2C(=O)O[C@H]([C@H](C)C[C@@H]2CC[C@@H](OP(C)(C)=O)[C@H](OC)C2)CC(=O)[C@H](C)/C=C(\C)[C@@H](O)[C@@H](OC)C(=O)[C@H](C)C[C@H](C)/C=C/C=C/C=C/1C` [Ridaforolimus (Deforolimus, MK-8669)], 1.07 ± 0.074.
In the case of `CC1=CC(=O)c2ccccc2C1=O` [Menadione], the relative cell viability was determined as 0.9362 ± 0.0074.
With `CC(=O)Nc1ccccc1` [Acetanilide] the figure was 1.17 ± 0.044; with `CC(C)(C)C(=O)Nc1ccc2c(c1)C(=O)C(=O)c1ccccc1-2`, 0.0728 ± 0.012.
With `NC(=O)CCCSc1nc(N)nc(-c2c(Cl)cc3c4c(cccc24)COC3)n1`, the relative cell viability worked out at 0.19 ± 0.026.
`Cc1[nH]c2ccccc2c1CCNC(=O)c1cccs1` returned a relative cell viability of 1.19 ± 0.067.
Under `Cc1[nH]c2ccccc2c1CCNCc1ccc(/C=C/C(=O)NO)cc1` [Panobinostat (LBH589)] stands 0.12 ± 0.019; under `O=C(/C=C/c1cccc(S(=O)(=O)Nc2ccccc2)c1)NO` [Belinostat (PXD101)], 0.216 ± 0.019.
With `Cn1cc(-c2ccncc2)c(-c2ccc(OCc3ccc4ccccc4n3)cc2)n1` the figure was 1.13 ± 0.025.
Turning to `COc1cc(Br)c(Nc2nc(-c3c(C)nc4ncccn34)cs2)c(Br)c1`, the relative cell viability is 0.601 and 0.575.
Under `O=C(Nc1ccccc1)c1ccccc1O` [Salicylanilide] stands 1.147 ± 0.0051.
In the case of `CC(ONC(=O)c1cc(C(F)(F)F)cc(C(F)(F)F)c1)C(=O)Nc1ccc(Cl)cc1` (configuration not stated), the relative cell viability is 1.02 ± 0.094.
Turning to `O=C(Nc1cc(C(F)(F)F)cc(C(F)(F)F)c1)c1cc(Cl)ccc1O`, the relative cell viability was determined as 0.0996 ± 0.0025.
Under `CN1CCN(Cc2ccc(-c3cnc4[nH]cc(-c5ccc6[nH]ccc6c5)c4c3)cc2)CC1` stands 0.791 ± 0.033.
Turning to `CCNC(=O)c1noc(-c2cc(C(C)C)c(O)cc2O)c1-c1ccc(CN2CCOCC2)cc1`, the relative cell viability turned out to be 0.176 ± 0.04.
Compound `CCNC(=O)c1[nH]nc(-c2cc(Cl)c(O)cc2O)c1-c1ccc(OC)cc1` had a relative cell viability of 0.348 ± 0.025.
In the case of `CCNC(=O)c1noc(-c2cc(Cl)c(O)cc2O)c1-c1ccc(OC)cc1`, the relative cell viability worked out at 0.15572 ± 2.3e-05.
Consider `COc1ccc2cccc(CCNC(C)=O)c2c1` [Agomelatine], for which the relative cell viability was determined as 1.1 ± 0.097.
Turning to `CC(=O)Nc1ccc(NC(=S)NC(=O)c2ccc(C(C)(C)C)cc2)cc1` [Tenovin-1], the relative cell viability was 0.269 ± 0.0096.
As for `CC1(C)CC[C@]2(NC(=O)C(C)(F)F)CC[C@]3(C)[C@H](C(=O)C=C4[C@@]5(C)C=C(C#N)C(=O)C(C)(C)[C@@H]5CC[C@]43C)[C@@H]2C1` [Omaveloxolone (RTA-408)], the relative cell viability was 0.206 ± 0.0087.
With `COc1cc(N2CCN(C)CC2)ccc1Nc1nccc(-c2cn(C)c3cnccc23)n1` the figure was 1.05 ± 0.027; with `CC(=O)N1CCN(CCOc2ccc(C3CCN(C4=Nn5c(nnc5C(F)(F)F)CC4)CC3)cc2)CC1`, 1.3 ± 0.037; with `CNc1cc(-c2cccc(Cl)c2Cl)nc(N)n1`, 1.1 ± 0.021.
Compound `Cc1[nH]nc2ccc(-c3cncc(OC[C@@H](N)Cc4ccccc4)c3)cc12` returned a relative cell viability of 0.123 ± 0.0016.
Consider `Cn1nc(C(C)(C)C)cc1C(=O)N[C@@H](Cc1cccc(Cl)c1)C(=O)NCC#N` [Cathepsin Inhibitor 1], for which the relative cell viability turned out to be 1.151 ± 0.011.
Under `O=C(NCc1ccc(Oc2ccccc2)cc1)c1nc(-c2cc(Br)c(O)c(Br)c2)no1` stands 1.13 ± 0.022; under `Cn1cc(CNCC2CCN(c3ncc(C(=O)NO)cn3)CC2)c2ccccc21`, 0.163 ± 0.029.
As for `O=C(NC1CC1)c1cc(-c2cccs2)on1` [Isoxazole 9 (ISX-9)], the relative cell viability worked out at 1.13 ± 0.015.
In turn, `O=C(O)C(S)=Cc1c[nH]c2ccc(F)cc12` showed a relative cell viability of 1.27 ± 0.013.
The compound `Cc1cc(C)c(CNC(=O)c2cc(-c3ccc(N4CCN(C)CC4)nc3)cc3c2c(C)cn3C(C)C)c(=O)[nH]1` showed a relative cell viability of 1.078 ± 0.0077.
With `O=C(/C=C/c1ccc(O)cc1)c1ccc(O)cc1O` [Isoliquiritigenin] the figure was 0.904 ± 0.33; with `O=c1[nH]c(=O)n(C2CC(O)C(CO)O2)cc1Br` (configuration not stated) [Bromodeoxyuridine (BrdU)], 1.04 ± 0.082.
Turning to `CCCCc1nc2cc(/C=C/C(=O)NO)ccc2n1CCN(CC)CC` [Pracinostat (SB939)], the relative cell viability came to 0.155 ± 0.046.
Consider `CN(C)Cc1ccc(S(=O)(=O)n2ccc(/C=C/C(=O)NO)c2)cc1` [Resminostat], for which the relative cell viability came out at 0.781 ± 0.029.
With `Cc1ccc(S(=O)(=O)c2ccc([N+](=O)[O-])o2)cc1` the figure was 0.2656 ± 0.0026; with `O=[N+]([O-])c1cn2c(n1)OC[C@@H](OCc1ccc(OC(F)(F)F)cc1)C2`, 1.05 ± 0.064.
`COC(=O)CC[C@H](NC(=O)[C@H](CC(=O)OC)NC(=O)OCc1ccccc1)C(=O)N[C@H](C(=O)N[C@@H](CC(=O)OC)C(=O)CF)C(C)C` came in with a relative cell viability of 1.25 ± 0.12.
The compound `CC(C)(Cc1ccc2ccccc2c1)NC[C@@H](O)COc1cccc(Cl)c1C#N` returned a relative cell viability of 1.09 ± 0.051.
As for `O=C(NCC1(c2nc(-c3ccccc3)cs2)CCOCC1)c1cccc(-c2noc(C(F)(F)F)n2)c1`, the relative cell viability is 1.1 ± 0.12.
`O=C(Nc1cccc(Cl)c1)c1ccccn1` yielded a relative cell viability of 0.9222 ± 0.0036.
In turn, `Clc1ccc(NN=C(c2ccccc2)c2ccccn2)nc1` yielded a relative cell viability of 0.0829 ± 0.0081.
In turn, `COc1ccc(CCc2nc3cc(-c4c(C)noc4C)ccc3n2C[C@H](C)N2CCOCC2)cc1Cl` displayed a relative cell viability of 0.925 ± 0.092.
`CNC(=O)[C@H](Cc1c[nH]c2ccccc12)NC(=O)[C@@H](CC(=O)NO)CC(C)C` [Ilomastat (GM6001, Galardin)] showed a relative cell viability of 1.05 ± 0.021.
`Cc1ccc(NC(=O)c2ccc(CN3CC[C@H](N(C)C)C3)c(C(F)(F)F)c2)cc1Nc1nccc(-c2cncnc2)n1` [Bafetinib (INNO-406)]: the relative cell viability worked out at 1.13 ± 0.047.
`CCCN1CCCC[C@H]1C(=O)Nc1c(C)cccc1C` [Ropivacaine HCl]: the relative cell viability was 1.02 ± 0.075.
`CC[C@@H](C)Nc1cc(C(=O)N[C@H]2C[C@H]3CC[C@@H](C2)N3c2ccc(C(=O)C3CC3)cn2)c(C)cc1C(N)=O`: the relative cell viability came to 0.213 ± 0.014.
`O=C(O)Cn1nnc(-c2cc(N3CCC(Oc4cc(F)ccc4Br)CC3)no2)n1`: the relative cell viability was 1.05 ± 0.024.
Consider `CC(C)(C)c1cc(/C=C(\C#N)C(N)=S)cc(C(C)(C)C)c1O` [Tyrphostin AG 879], for which the relative cell viability is 1.04 ± 0.053.
As to `FC(F)(F)Oc1ccc2nc(-c3ccc(OCCOCCOc4ccc(-c5nc6ccc(OC(F)(F)F)cc6[nH]5)nc4)cn3)[nH]c2c1`, the relative cell viability came out at 0.708 ± 0.0018.
Under `O=C(O)CCCc1c[nH]c2ccccc12` [3-Indolebutyric acid (IBA)] stands 1.11 ± 0.1; under `O=C(/C=C/c1ccc(CN(CCO)CCc2c[nH]c3ccccc23)cc1)NO` [LAQ824 (Dacinostat)], 0.124 ± 0.015; under `OCc1c[nH]c2ccccc12` [Indole-3-carbinol], 1.007 ± 0.0087.
Compound `COc1cc(C(=O)N2CCC(N3CCN(C)CC3)CC2)ccc1Nc1ncc2c(n1)N(C)c1ccccc1C(=O)N2C` returned a relative cell viability of 1.02 ± 0.019.
Under `Cc1cc(F)c(Nc2ncnc3cc(OCc4ccccc4)ccc23)cc1O` stands 1.17 ± 0.027; under `CC(C)C[C@H](NC(=O)[C@H](CCc1ccccc1)NC(=O)CN1CCOCC1)C(=O)N[C@@H](Cc1ccccc1)C(=O)N[C@@H](CC(C)C)C(=O)[C@@]1(C)CO1` [Carfilzomib (PR-171)], 0.193 ± 0.016.
Compound `COC[C@H](NC(=O)c1cnc(C)s1)C(=O)N[C@@H](COC)C(=O)N[C@@H](Cc1ccccc1)C(=O)[C@@]1(C)CO1` [Oprozomib (ONX 0912)] came in with a relative cell viability of 0.123 ± 0.005.
Take `COC(=O)[C@H](Cc1ccccc1)NC(=O)[C@@H](N)CC(=O)O` [Aspartame]: the relative cell viability was determined as 1.09 ± 0.15.
Compound `COc1ccc(C[C@H](NC(=O)[C@H](C)NC(=O)CN2CCOCC2)C(=O)N[C@@H](Cc2ccccc2)C(=O)[C@@]2(C)CO2)cc1` displayed a relative cell viability of 0.1525 ± 0.00028.
The compound `CC(NC(=O)C(Cc1ccccc1)NC(=O)OCc1ccccc1)C(=O)CF` (configuration not stated) came in with a relative cell viability of 0.951 ± 0.043.
Turning to `CC(C)C[C@H](NC(=O)[C@H](Cc1ccccc1)NC(=O)c1cnccn1)B(O)O` [Bortezomib (PS-341)], the relative cell viability turned out to be 0.329 ± 0.066.
Compound `CC(C)N(C[C@H]1O[C@@H](n2cnc3c(N)ncnc32)[C@H](O)[C@@H]1O)[C@H]1C[C@@H](CCc2nc3cc(C(C)(C)C)ccc3[nH]2)C1` had a relative cell viability of 1.12 ± 0.029.
Regarding `C[C@H]1O[C@@H](O[C@H]2[C@@H](O)C[C@H](O[C@H]3[C@@H](O)C[C@H](O[C@H]4CC[C@@]5(C)[C@H](CC[C@@H]6[C@@H]5C[C@@H](O)[C@]5(C)[C@@H](C7=CC(=O)OC7)CC[C@]65O)C4)O[C@@H]3C)O[C@@H]2C)C[C@H](O)[C@@H]1O` [Digoxin], the relative cell viability turned out to be 0.0999 ± 0.0026.
With `C[C@H]1Oc2cc(cnc2N)-c2c(nn(C)c2C#N)CN(C)C(=O)c2ccc(F)cc21` the figure was 1.12 ± 0.049; with `Cn1cc(C2=C(c3cn(CCCSC(=N)N)c4ccccc34)C(=O)NC2=O)c2ccccc21` [Ro 31-8220 Mesylate], 1.05 ± 0.1.
With `C/C(=N\NC(=O)c1cccc(S(=O)(=O)N2CCOCC2)c1)c1cc(Cl)ccc1O`, the relative cell viability stood at 1.08 ± 0.014.
Turning to `COc1ccc(S(=O)(=O)N(C(C)=O)c2ccccc2/C=C/c2cc[n+]([O-])cc2)cc1`, the relative cell viability worked out at 0.855 ± 0.05.
`NC[C@@](O)(c1ccc(Cl)cc1)c1ccc(-c2cn[nH]c2)cc1`: the relative cell viability worked out at 0.23 ± 0.029.
`COc1c(C)cnc(Cn2cnc3c(Cl)nc(N)nc32)c1C`: the relative cell viability came out at 0.19 ± 0.017.
In turn, `O=C(Cc1cccc(OC(F)(F)F)c1)Nc1ccc(CCCCc2nnc(NC(=O)Cc3ccccn3)s2)nn1` came in with a relative cell viability of 1.04 ± 0.35.
As for `O=C1NC(=O)C(c2cnc3ccccn23)=C1c1cn2c3c(cc(F)cc13)CN(C(=O)N1CCCCC1)CC2`, the relative cell viability came to 1.28 ± 0.1.
Under `COc1ccccc1S(=O)(=O)Nc1ccc2c(c1)CN(C)C(=O)N2` stands 0.881 ± 0.091.
Take `Cc1ncc(CCCN(C)C)cc1Nc1ncc2c(n1)-c1ccc(C(F)(F)F)cc1NC(=S)C2`: the relative cell viability stood at 0.81 ± 0.023.
